Screening results from PubChem BioAssay.
Most compounds without a hit are left out; they make up all but 27% or so of the library.
CYP2C9 inhib: human CYP2C9 inhibition | inhibition, % at 5 µM | AID 777 | 20% of 96,000 active | CYP2C9 Supersomes, luciferin-H conversion, luminescence;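 active = blocking of liver enzyme CYP2C9 beyond about 50% at 5 µM, limit read from the data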
CYP2C19 activ: cytochrome P450 2C19 (human) activation. AID 1025. 96,000 tested, under 10 active. activation factor at 5 µM. P33261. recombinant CYP2C19, luciferin-H EGE luminescence; active compounds read high; 0 = fully inhibited enzyme, 1 = untreated enzyme;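 active = activation factor of at least 2 at 5 µM in the primary screen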
Target sequence (P33261 whole entry, looked up): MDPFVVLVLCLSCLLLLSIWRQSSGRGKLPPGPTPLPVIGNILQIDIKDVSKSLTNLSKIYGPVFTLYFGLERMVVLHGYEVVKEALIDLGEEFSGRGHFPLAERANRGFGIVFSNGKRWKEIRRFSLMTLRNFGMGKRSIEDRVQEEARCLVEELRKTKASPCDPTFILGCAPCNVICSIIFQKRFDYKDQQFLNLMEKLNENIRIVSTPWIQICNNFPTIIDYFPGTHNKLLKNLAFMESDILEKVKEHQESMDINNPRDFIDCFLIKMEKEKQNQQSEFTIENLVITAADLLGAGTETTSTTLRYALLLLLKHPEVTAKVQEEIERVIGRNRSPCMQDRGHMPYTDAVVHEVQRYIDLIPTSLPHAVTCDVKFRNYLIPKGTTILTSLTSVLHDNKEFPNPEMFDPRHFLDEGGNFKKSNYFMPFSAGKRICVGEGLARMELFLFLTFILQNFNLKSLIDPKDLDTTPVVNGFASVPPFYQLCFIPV
EphB4 ephrin blk: EphB4-ephrin-B2 interaction antagonism. EphB4 LBD / TNYL-RAW-Alexa532 peptide, fluorescence polarization. inhibition, % at 7 µM. 0.15% of 97,000 active. AID 720;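 active = inhibition above the screen-wide mean inhibition plus 3 SD, cut at about 15% in these data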
CYP2C9 act: CYP2C9 (human) activation | P11712 | recombinant CYP2C9, luciferin-H conversion, luminescence; active compounds read high; factor 1 = untreated enzyme, 0 = blocked | activation factor at 5 µM | 1.4% of 96,000 active;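 active = activation factor of 2 or more for CYP2C9 at a 5 µM dose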
CYP2C19 inh: human CYP2C19 inhibition; P33261; CYP2C19 Supersomes, luciferin-H EGE luminescence, 30 min; inhibition, % at 5 µM; 21% of 96,000 active;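 active = CYP2C19 inhibition above a set limit at 5 µM in the primary screen, cut at about 50% in these data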
Hits are given with their value; n = inactive; x = no result shown.

SMILES	CYP2C9 inhib	CYP2C19 activ	EphB4 ephrin blk	CYP2C9 act	CYP2C19 inh
COc1cc(C2C3C(C)N(C)C(=O)N(C)C3N(C)C(=O)N2C)ccc1O (stereo not drawn)	n	n	n	n	87.4
COc1ccccc1CNC(=O)CS(=O)Cc1nc(-c2ccccc2C)oc1C (stereo not drawn)	n	n	n	n	n
O=S(=O)(NCc1ccccc1)c1ccc(Cl)cc1	72	n	n	n	80
CSCCC(C(=O)Nc1ccc2c(c1)OCO2)N1C(=O)c2ccccc2C1=O (stereo not drawn)	52	n	n	n	n
COc1ccc(Br)cc1CN1CCCC(C(=O)N2CCCCCC2)C1 (stereo not drawn)	n	n	n	n	n
O=C(CSc1nc2ccccc2o1)N1CCN(C(=O)c2ccco2)CC1	n	n	n	n	n
Cc1nc(N2CCC(C)CC2)c2oc3ccccc3c2n1	70	n	n	n	67
N#Cc1c(-c2ccccc2)cc(C2CC2)nc1N	n	n	x	n	80
O=c1c2cnn(-c3ccccc3)c2ncn1/N=C/c1ccncc1	x	x	n	x	x
O=C(Nc1ccccc1)c1ccc(F)c(S(=O)(=O)N2CCOCC2)c1	56	n	x	n	57
O=C(CCc1nc2ccccc2c(=O)[nH]1)N1CCN(C/C=C/c2ccccc2)CC1	52	n	n	n	n
Cc1ccc2[nH]c(=O)c(CN(CC3CCCO3)C(=O)c3ccncc3)cc2c1 (stereo not drawn)	84	n	n	n	98
CC(C)c1ccc(NC(=O)c2cccnc2)cc1	n	n	n	n	n
Cc1ccc(Nc2nc(-c3sc(NC(=O)c4cccc(Cl)c4)nc3C)cs2)cc1	n	n	n	n	n
COc1cc(CNCc2ccccn2)ccc1OCc1c(Cl)cccc1Cl	n	n	n	n	68.7
CCC(=O)Nc1cccc(NC(=O)c2cc3ccccc3o2)c1	n	n	n	n	62.4
CCCc1nc2oc3c(OC)ncnc3c2c2c1COC(C)(C)C2	n	n	n	n	n
COc1cccc(-n2c(C)nnc2SCC(=O)Nc2ccccc2N2CCOCC2)c1	77	n	n	n	63
O=C(OCc1ccc(F)cc1Cl)c1ccccn1	n	n	n	n	80.2
C=CCn1c(NCc2cc(C)ccc2O)nc2ccccc21	64	n	n	n	85
Cc1ccc(C)c(NC(=O)CN(C)S(=O)(=O)c2ccc(F)cc2)c1	n	n	n	n	n
CN(c1cc(=O)n2ccccc2n1)C1CCCCC1	n	n	n	n	n
O=C(OCC(=O)c1c[nH]c2ccccc12)c1ccc(Br)o1	n	n	n	n	66
O=c1oc2ccccc2n1CCCOc1ccccc1	70	n	x	n	98
COc1cc(C2C3C(=O)N(Cc4ccccc4)C(=O)C3ON2c2ccccc2)cc(OC)c1O (stereo not drawn)	56	n	n	n	n
SMILES	CYP2C9 inhib	CYP2C19 activ	EphB4 ephrin blk	CYP2C9 act	CYP2C19 inh
CCc1ccc(NC(=O)CCS(=O)(=O)c2cccc3nsnc23)cc1	84.7	n	n	n	87.3
O=C(/C=C/c1cccc([N+](=O)[O-])c1)NCCSc1ccccc1	n	n	n	n	n
COc1ccc(-c2nnc(SCC(=O)NCc3cccs3)n2C(C)C)cc1	54	n	n	n	66
O=C1NC2(CCCCC2)N=C1c1ccc(Br)cc1	n	n	n	n	57
Cc1ccc(C)c(N2CCN(C(=O)CCCn3c(=S)[nH]c4cc5c(cc4c3=O)OCO5)CC2)c1	77	n	n	n	54
COc1cc2cc(C(c3nnnn3C3CCCCC3)N(C)C3CCCCC3)c(=O)[nH]c2cc1OC (stereo not drawn)	50	n	x	n	62
O=C(N1CCC(O)(c2cccnc2)CC1)C12CC3CC(CC(C3)C1)C2	n	n	n	n	n
Cc1ccc2c(c1)NC(=O)C(CC(=O)NCc1ccc(F)cc1)O2 (stereo not drawn)	n	n	n	n	n
COCCNC(=O)c1ccc(CS(=O)(=O)c2ccc(OC)cc2)o1	x	x	n	x	x
COc1ccc(CC(NC(C)=O)C(=O)N2CCN(C(=O)Nc3ccc(Cl)cc3)CC2)cc1OC (stereo not drawn)	n	n	n	n	n
CCCCC(=O)Nc1ccc(C(=O)NNC(=O)c2ccco2)cc1	n	n	n	n	n
CCOc1cc(CNCc2ccccn2)ccc1OCC(=O)NC1CCCCC1	n	n	n	n	n
CC(C)(C)NS(=O)(=O)c1ccc2c(c1)oc(=O)c1cc(S(=O)(=O)NC(C)(C)C)ccc12	n	n	n	n	n
COc1ccc(C2C3=C(CC(C)(C)CC3=O)Oc3ncn(Cc4ccccc4)c(=N)c32)cc1 (stereo not drawn)	n	n	n	n	n
Cc1cccc(-c2cc3nc4c(c(N5CCCC(O)C5)n3n2)CCC4)c1 (stereo not drawn)	98	n	n	n	87
CCOc1ccc(NC(=O)CCN2CCCCC2)cc1	n	n	n	n	n
Cc1c(NC2(c3nnnn3-c3ccc(Br)cc3)CCCCC2)c(=O)n(-c2ccccc2)n1C	n	n	n	n	n
COc1ccc(NC(=O)CN2CCN(S(=O)(=O)c3ccc(Cl)cc3)CC2)cc1Cl	n	n	n	n	n
Nc1nc2n(n1)C(c1ccc(F)cc1)CC(c1ccc(F)cc1)N2 (stereo not drawn)	n	n	n	n	71
Cc1ccc(CSCCNC(=O)c2ccc(N(C)S(=O)(=O)c3ccccc3)cc2)cc1	86	n	n	n	n
CCOC(=O)Cn1c(=O)sc2ccccc21	n	n	n	n	n
CCn1nnnc1NCc1ccc(N2CCCC2)cc1	81	n	x	n	79
CCCOc1ccc(N2C(=O)C3ON(c4ccccc4)C(c4ccc(O)c(OC)c4)C3C2=O)cc1 (stereo not drawn)	n	n	n	n	n
Nc1cccc(C(=O)Nc2ccccc2Cl)c1	n	n	n	n	n
Cc1cc(C)c(NC2=NCC(=O)N2C2CCCCC2)c(C)c1	84.7	n	n	n	90.5
SMILES	CYP2C9 inhib	CYP2C19 activ	EphB4 ephrin blk	CYP2C9 act	CYP2C19 inh
COc1cc(-c2noc(CCCC(=O)NC3CCCCC3)n2)cc(OC)c1OC	n	n	n	n	66
CC(C)(/C=N/O)/[N+]([O-])=C/C=[N+](\[O-])C(C)(C)/C=N/O	n	n	n	n	n
Cc1ccc(Cc2nnc3n(-c4cccc(C)c4)nc(C(=O)c4ccccc4)n3c2=O)cc1	x	x	n	x	x
C1=CC2c3ccccc3NC(c3ccncc3)C2C1 (stereo not drawn)	72.6	n	n	n	81.9
Cc1ccc(-c2nnc(N(C)C(=O)c3ccncc3)s2)cn1	85	n	n	n	n
C=CCc1cc(OC)ccc1OCCON1C(=O)CCC1=O	n	n	n	n	n
CCc1nc(N)c(C#N)c(-c2cccn2C)c1C	x	x	n	x	x
